Assay results: PubChem BioAssay

How the values were obtained:
[1] = test system: Botulinum neurotoxin type F light chain protease (Clostridium botulinum); experiment: Clostridium botulinum type F light chain protease inhibitors, microsphere substrate cleavage, validation (AID 588459); details: multiplex microsphere protease substrate cleavage assay, flow cytometry; at 10 µM; stronger effect = higher value
[2] = biological target: Botulinum neurotoxin type A (Clostridium botulinum) (UniProt P0DPI0); experiment: BoNT/A light chain protease inhibitors, biochemical, multiplex microsphere flow cytometry, validation set (AID 588460); details: at 10 µM, stronger effect = higher value
[3] = biological target: Lethal factor (Bacillus anthracis) (UniProt P15917); experiment: Bacillus anthracis lethal factor inhibition, microsphere flow cytometry protease assay, validation at 10 µM (AID 588461); details: multiplex microsphere protease cleavage assay, stronger effect = higher value

Measured: inhibition

Sequence of Botulinum neurotoxin type A (Clostridium botulinum) (P0DPI0 whole entry, looked up): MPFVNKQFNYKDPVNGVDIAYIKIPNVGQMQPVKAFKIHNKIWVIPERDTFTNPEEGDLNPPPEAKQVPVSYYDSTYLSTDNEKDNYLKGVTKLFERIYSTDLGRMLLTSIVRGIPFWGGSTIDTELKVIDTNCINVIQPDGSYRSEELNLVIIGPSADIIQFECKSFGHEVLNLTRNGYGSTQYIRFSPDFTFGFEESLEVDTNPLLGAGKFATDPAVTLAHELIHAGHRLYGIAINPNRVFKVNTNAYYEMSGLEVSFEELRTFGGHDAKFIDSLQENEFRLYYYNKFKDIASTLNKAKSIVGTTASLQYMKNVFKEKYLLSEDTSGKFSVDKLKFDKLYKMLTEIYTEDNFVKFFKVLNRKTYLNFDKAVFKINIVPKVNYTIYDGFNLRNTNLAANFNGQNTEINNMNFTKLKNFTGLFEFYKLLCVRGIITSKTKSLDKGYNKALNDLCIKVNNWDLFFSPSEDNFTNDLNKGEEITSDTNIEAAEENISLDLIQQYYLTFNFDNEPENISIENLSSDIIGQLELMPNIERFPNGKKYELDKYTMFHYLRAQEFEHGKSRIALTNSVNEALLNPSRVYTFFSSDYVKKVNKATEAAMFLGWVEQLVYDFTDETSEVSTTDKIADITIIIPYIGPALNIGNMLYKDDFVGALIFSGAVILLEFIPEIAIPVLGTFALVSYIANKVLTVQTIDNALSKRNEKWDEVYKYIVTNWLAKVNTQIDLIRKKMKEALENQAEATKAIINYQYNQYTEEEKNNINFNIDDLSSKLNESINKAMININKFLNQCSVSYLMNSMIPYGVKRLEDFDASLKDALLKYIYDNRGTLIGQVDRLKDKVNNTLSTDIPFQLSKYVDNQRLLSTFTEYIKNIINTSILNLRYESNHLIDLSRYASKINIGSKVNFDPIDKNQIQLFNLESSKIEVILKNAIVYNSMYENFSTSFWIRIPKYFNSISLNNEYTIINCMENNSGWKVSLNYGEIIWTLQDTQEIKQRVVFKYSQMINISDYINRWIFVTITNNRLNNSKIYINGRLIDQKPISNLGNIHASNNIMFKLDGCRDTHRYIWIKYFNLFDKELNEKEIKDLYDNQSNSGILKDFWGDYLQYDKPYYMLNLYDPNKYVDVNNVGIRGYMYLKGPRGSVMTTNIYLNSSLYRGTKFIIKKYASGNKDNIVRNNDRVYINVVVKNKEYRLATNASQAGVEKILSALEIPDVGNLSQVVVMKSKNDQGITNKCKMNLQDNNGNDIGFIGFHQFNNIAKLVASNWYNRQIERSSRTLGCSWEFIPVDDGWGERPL
Sequence of Lethal factor (Bacillus anthracis) (P15917 whole entry, looked up): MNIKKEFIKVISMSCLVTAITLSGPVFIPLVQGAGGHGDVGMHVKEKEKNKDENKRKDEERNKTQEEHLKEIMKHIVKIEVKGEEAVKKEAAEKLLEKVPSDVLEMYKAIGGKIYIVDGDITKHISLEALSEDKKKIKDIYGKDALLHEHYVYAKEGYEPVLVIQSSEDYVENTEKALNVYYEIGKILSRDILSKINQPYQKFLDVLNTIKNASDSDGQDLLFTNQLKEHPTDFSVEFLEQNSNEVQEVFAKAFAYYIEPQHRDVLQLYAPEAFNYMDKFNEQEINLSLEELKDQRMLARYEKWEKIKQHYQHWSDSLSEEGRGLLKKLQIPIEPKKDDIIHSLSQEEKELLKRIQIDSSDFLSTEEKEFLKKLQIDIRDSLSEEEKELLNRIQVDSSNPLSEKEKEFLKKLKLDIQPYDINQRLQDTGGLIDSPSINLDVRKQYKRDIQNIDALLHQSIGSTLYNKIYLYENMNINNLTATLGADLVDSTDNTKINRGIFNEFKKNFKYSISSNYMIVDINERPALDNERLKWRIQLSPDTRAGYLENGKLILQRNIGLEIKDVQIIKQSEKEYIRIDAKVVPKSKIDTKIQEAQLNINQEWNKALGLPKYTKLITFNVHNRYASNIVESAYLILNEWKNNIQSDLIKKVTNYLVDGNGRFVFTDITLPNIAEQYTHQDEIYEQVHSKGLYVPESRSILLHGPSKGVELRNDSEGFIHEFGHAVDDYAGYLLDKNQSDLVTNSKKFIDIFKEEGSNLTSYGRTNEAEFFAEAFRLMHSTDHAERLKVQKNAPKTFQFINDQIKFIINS

O=C1OCCN1/N=C/c1ccc([N+](=O)[O-])o1
inactive: [1] 2.9% | [2] -0.4% | [3] -8.7%

COc1ccc(C2C(C#N)=C(N)Oc3cc(C)[nH]c(=O)c32)c(OC)c1OC (stereo not given)
inactive: [1] 1.9% | [2] 0.1% | [3] 0.8%

CCCNCC(O)COc1ccccc1C(=O)CCc1ccccc1 (stereo not given)
inactive: [1] 1.5% | [2] 0% | [3] -1.2%

CC1(C)CC(=O)c2c(nc3ccccc3c2N)C1
inactive: [1] 1% | [2] -0.5% | [3] 7.9%

CCN(CCCCOC(=O)c1ccc(OC)c(OC)c1)C(C)Cc1ccc(OC)cc1 (stereo not given)
inactive: [1] -0.4% | [2] -2.7% | [3] -2.8%

O=C1C2C3C=CC(C4CC34)C2C(=O)N1/N=C/c1ccc(-c2ccc([N+](=O)[O-])cc2)o1 (stereo not given)
inactive: [1] 2.1% | [2] 3.4% | [3] -1.8%

O=c1cc(-c2ccc3c(c2)OCCO3)oc2ccc(Cl)cc12
inactive: [1] 0.8% | [2] -0.6% | [3] 0.9%

COc1cc2c3c(c1)C(C)CC(C)(C)N3C(=O)C2=O (stereo not given)
inactive: [1] -6.7% | [2] -1.3% | [3] -5.6%

O=C(Nc1ccccc1)OCC1CCCN2CCCCC12 (stereo not given)
inactive: [1] 0.6% | [2] 0.3% | [3] 2.5%

CC(=O)O[C@]1(C(C)=O)CC[C@H]2[C@@H]3C[C@H](C)C4=CC(=O)CC[C@]4(C)[C@H]3CC[C@@]21C
inactive: [1] 0.4% | [2] -1.6% | [3] -5.5%
